Source: PubChem BioAssay AID1259400 (National Center for Advancing Translational Sciences (NCATS), 2018)
The campaign covered roughly 350,000 compounds. About 2,100 (0.6%) were called active. Roughly 1% stayed inconclusive and do not appear here. Shown is part of a subset that was picked to be rich in actives. Values without a mark were called inactive.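 How the source made its calls: active means activity change of -60% or lower, but not beyond a set lower limit; inconclusive means change between -60% and -40%, or beyond the set limit; inactive means change above -40%.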

target: Relaxin receptor 1 (Homo sapiens) (UniProt Q9HBX9); assay: qHTS Assay for Antagonists of the Relaxin Receptor RXFP1; details: HEK293-RXFP1, relaxin-stimulated cAMP HTRF, 30 min; at 57.5 µM; active compounds read low
Sequence (Q9HBX9 whole entry, looked up): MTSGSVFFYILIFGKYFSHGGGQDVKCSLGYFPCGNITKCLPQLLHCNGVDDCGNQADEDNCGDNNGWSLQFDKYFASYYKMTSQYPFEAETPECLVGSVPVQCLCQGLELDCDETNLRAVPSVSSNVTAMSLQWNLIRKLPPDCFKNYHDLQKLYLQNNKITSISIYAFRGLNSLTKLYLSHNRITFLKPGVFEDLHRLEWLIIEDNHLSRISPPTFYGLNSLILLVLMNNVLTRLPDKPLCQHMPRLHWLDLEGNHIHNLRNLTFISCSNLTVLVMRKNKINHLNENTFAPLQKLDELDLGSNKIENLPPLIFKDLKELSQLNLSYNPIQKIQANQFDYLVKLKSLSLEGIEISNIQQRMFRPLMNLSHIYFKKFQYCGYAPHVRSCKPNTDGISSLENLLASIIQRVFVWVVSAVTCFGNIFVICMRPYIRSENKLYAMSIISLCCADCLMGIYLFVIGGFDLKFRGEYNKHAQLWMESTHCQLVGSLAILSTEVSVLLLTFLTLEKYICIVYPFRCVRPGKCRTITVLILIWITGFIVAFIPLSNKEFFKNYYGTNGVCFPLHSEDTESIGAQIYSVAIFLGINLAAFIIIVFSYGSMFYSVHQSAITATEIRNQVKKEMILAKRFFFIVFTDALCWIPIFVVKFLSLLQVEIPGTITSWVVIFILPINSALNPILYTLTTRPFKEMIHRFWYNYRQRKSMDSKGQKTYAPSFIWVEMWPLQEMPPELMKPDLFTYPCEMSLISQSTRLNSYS
On the % scale 0 is the no-effect control and ±100 the full control effect.

Structure (SMILES)	activity change, negative = inhibition
COc1cccc2sc(N(CCCN(C)C)C(=O)C(c3ccccc3)c3ccccc3)nc12	-77.3% (active)
C=CCC(C(=O)c1ccccc1)[N+](C)(C)CC=C (stereo not given)	-82.2% (active)
CC(C)Cn1c(=O)c2ccccc2n2c(-c3cccc(Cl)c3)nnc12	-13.9%
CC1(C)CC(N2CCN(C(c3ccccc3)c3ccccc3)CC2)=CC(=[N+]2CCCCC2)C1	-86.5% (active)
O=C(NCCN1CCOCC1)/C(=C/c1ccc(F)cc1)NC(=O)c1ccccc1	12.6%
C#CCOc1ccc(/C=C2/C(=O)ON=C2C)cc1OCC	-2.39%
COCC(C)NS(=O)(=O)c1ccc(N2CCCCS2(=O)=O)cc1 (stereo not given)	-3.31%
COC(=O)c1nn(-c2cccc(Cl)c2)ccc1=O	-8.77%
CC1CCN(S(=O)(=O)c2ccc3c(ccn3CCC(=O)NCc3ccc(N(C)C)cc3)c2)CC1	-7.88%
COc1ccc(C(=O)NCC(c2ccc(N(C)C)cc2)N2CCc3ccccc32)c(OC)c1 (stereo not given)	-11.3%
Cc1cccc(Nc2cc(C)nc(-n3nc(C)cc3C)n2)c1	-6.69%
CC(C)c1ccc(Nc2nnc(SCC(=O)c3nnc(-c4ccccc4)o3)s2)cc1	-83.3% (active)
O=S(=O)(NCCS(=O)(=O)N1CCN(c2ccccc2)CC1)c1ccc(Cl)cc1	-36.9%
COC(=O)Nc1nc2ccc(C(=O)C3CC3)cc2[nH]1	14.8%
COc1cc(Cl)c(NC(=O)CC(C)S(=O)(=O)c2cc3c(cc2C)NC(=O)CO3)c(OC)c1 (stereo not given)	0.439%
Cc1ccc2nc3c(cc(C(=O)NC4CCCCC4)c(=N)n3C(C)C)c(=O)n2c1	-8.15%
Cc1cccc2sc(N(CCCN(C)C)C(=O)CCS(=O)(=O)c3ccccc3)nc12	10.5%
O=C(CC1N=C2c3ccccc3N=C(SCc3ccc(F)cc3)N2C1=O)NCc1cccs1 (stereo not given)	-7.63%
Cc1ccc(C2CCN(C(=O)c3cnn(-c4ccccc4Cl)c3C3CCN(C(=O)OC(C)(C)C)CC3)C2)cc1 (stereo not given)	-70.8% (active)
CCC(CC)C(=O)N1CCN(c2cccc(C)c2C)CC1	-5.41%
CC1(C)OC[C@@H](COC(=O)CCc2ccc(OC[C@@H](O)CNCCNC(=O)N3CCOCC3)cc2)O1	-4.26%
COc1cc(C(=O)NCc2ccc3c(c2)cc(C)n3C)cc(OC)c1OC	12%
CN(C(=O)CSc1nnc(NC(=O)Nc2ccccc2)s1)c1ccccc1	-2.91%

Structure (SMILES)	activity change, negative = inhibition
O=C(OCC(O)C(O)COC(=O)c1ccccc1)c1ccccc1 (stereo not given)	-12.8%
O=S(=O)(NCC(c1ccccc1)N1CCc2ccccc21)c1ccccc1 (stereo not given)	-18.8%
Cc1ccc(C)c(N2CCN(C(=O)Cn3nc(C)c4sc5ccccc5c4c3=O)CC2)c1	-3.69%
Cc1ccc(Nc2c(-c3ccc(Cl)cc3)nc3sccn23)c(C)c1	-23.7%
CCOC(=O)c1c(C)[nH]c(=S)c(C#N)c1-c1ccccc1	-118% (active)
Cc1ccccc1N/C(SCc1ccc(Cl)cc1)=C(/C#N)C(N)=O	-65.6% (active)
Cc1sc(C2C(C#N)=C(N)N(c3cccc(Cl)c3)C3=C2C(=O)CCC3)cc1CN1CCOCC1 (stereo not given)	-18.6%
Cc1cc(-c2ccccc2)n2nc(-c3ccccc3)cc2n1	-15.7%
CCOC(=O)c1c(C)[nH]c(CCC(=O)NCCCN2CCN(c3cc(C)ccc3C)CC2)c1C	-33.7%
CN1CC[C@H](c2c(O)cc(O)c3c(=O)cc(-c4ccccc4Cl)oc23)[C@H](O)C1	-7.55%
O=C(CN1C(=O)S/C(=C\c2ccccc2F)C1=O)NCCCn1ccnc1	4.7%
COc1ccc(S(=O)(=O)NCC(c2ccc(N(C)C)cc2)N2CCc3ccccc32)cc1OC (stereo not given)	-3.43%
COc1ccc(-c2[nH]ncc2/C=N/NC(=O)c2cc(Br)ccc2O)c(OC)c1	-30%
O=C(c1ccco1)n1nc(-c2ccc(Cl)cc2)nc1NCc1ccccc1	-6.49%
OCc1ccc(-c2ccccc2)c(-c2ccccc2)c1	-64.5% (active)
O=C(CCS(=O)(=O)c1cc(Br)cc2c1N(C(=O)C1CC1)CC2)Nc1ccc(Br)cc1F	2.95%
CCN(CC)S(=O)(=O)c1nnc(NC(=O)COc2ccccc2Cl)s1	-10.5%
O=[N+]([O-])/C=C/c1ccc2c(ccn2Cc2ccccc2)c1	-93.7% (active)
O=C(N/N=C/c1ccc(O)c(O)c1)C1c2ccccc2Oc2ccccc21	-17.9%
Cc1noc(/C=C/N(C)C)c1S(=O)(=O)N1CCCC(C(=O)Nc2cccc(F)c2)C1 (stereo not given)	-3.51%
O=C(CN1CCSc2ccccc21)N1CCN(c2ccccc2)CC1	-6.69%
O=C(OCCN1CCOCC1)c1cccnc1Nc1cccc(C(F)(F)F)c1	-38.4%
